# Test results as given in PubChem BioAssay.
# Target: Dickkopf-related protein 1 (Homo sapiens) (UniProt O94907)
# Experiment: small molecules binding DKK1 protein – biochemical, small-molecule microarray, 635 nm fluorescence scan, primary screen (AID 1106);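 note: score merges emission near 667 nm with signal to noise over three replicate slides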
# Conditions: higher = more signal
# Dickkopf-related protein 1 (Homo sapiens), sequence (O94907 whole entry, looked up): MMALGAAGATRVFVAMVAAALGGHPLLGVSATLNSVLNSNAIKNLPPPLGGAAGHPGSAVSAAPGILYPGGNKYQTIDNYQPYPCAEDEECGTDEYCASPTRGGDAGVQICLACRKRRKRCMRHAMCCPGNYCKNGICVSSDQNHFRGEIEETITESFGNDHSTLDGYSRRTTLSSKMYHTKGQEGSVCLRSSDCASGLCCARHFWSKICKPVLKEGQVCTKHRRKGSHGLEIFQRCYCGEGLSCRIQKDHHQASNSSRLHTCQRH
row,Structure (SMILES),composite z-score
1,CCCC1(C(=O)OC)C=C2C(=C(C)C(=O)C2C)CN1 (stereo not given),-0.238
2,NCCCCCNC(=O)[C@@H]1C[C@@H]2C(=O)N[C@@H](CCCCN)C(=O)N2[C@@H]1c1ccc(O)cc1,1.81
3,CCCN1C(=O)[C@]2(Cc3ccccc31)N=C(c1ccc(OCCCO)cc1)O[C@@H]2c1ccccc1,-0.303
4,CCN(CC)c1ccc(N2CC=CC34O[C@@H]5/C=C\CCCOC(=O)C5[C@H]3C(=O)N(C(C)CO)[C@@H]4C2=O)cc1 (stereo not given in full),0.512
5,NC(=O)[C@H]1[C@@H]2C(=O)O[C@@H](c3ccccc3)[C@@H](c3ccccc3)N2[C@@H](c2ccc(OCCO)cc2)[C@]12C(=O)Nc1ccc(C#CCCO)cc12,0.24
6,CC(C)C(CO)N1C(=O)[C@@H]2[C@H]3C(=O)OCC=C[C@H]3OC23C=CCN(c2ccc(Cl)cc2)C(=O)[C@@H]13 (stereo not given in full),-0.865
7,C=CCNC(=O)[C@@H]1[C@H]2C(=O)O[C@H](c3ccccc3)[C@H](c3ccccc3)N2[C@H](c2ccccc2OCCO)[C@@]12C(=O)Nc1ccc(C#CCC(C(=O)OC)C(=O)OC)cc12,0.0965
8,COc1ccc(C#Cc2ccc3c(c2)[C@]2(C(=O)N3)[C@H](C(=O)O)[C@H]3C(=O)O[C@H](c4ccccc4)[C@H](c4ccccc4)N3[C@@H]2c2ccc(O)cc2)cc1,-0.603
9,CCCC[C@@H](O)C1=C(COC)C[C@H]2C(=O)N(Cc3ccccc3)C(=O)[C@H]2[C@H]1CO,0.972
10,COC(=O)[C@@]1(Cc2ccc(F)cc2)[C@H]2c3cc(C(=O)N4CCCC4)n(Cc4ccc(C)c(F)c4F)c3C[C@H]2CN1C(=O)c1ccccc1,-0.453
11,C=CCNC(=O)[C@@H]1[C@H]2C(=O)O[C@H](c3ccccc3)[C@H](c3ccccc3)N2[C@H](c2ccc(O)cc2)[C@@]12C(=O)N(C(=O)OCCOC)c1ccc(C#CC3=CCCCC3)cc12,0.53
12,C#Cc1cc2ccccc2oc1=O,-1.87
13,COc1cc(NN2C(C(O)c3cc(OC)c(OC)c(OC)c3)C=CC3C(=O)N(C)C(=O)C32)cc(OC)c1OC (stereo not given),-0.289
14,CO[C@H]1O[C@H](CO)[C@@H](OC(=O)Nc2ccccc2)[C@H](OC(=O)c2cc3ccccc3[nH]2)[C@H]1OC(=O)c1cc2ccccc2[nH]1,0.201
15,CCOC(=O)C[C@H]1[C@H](OC(=O)Cc2ccc3c(c2)OCO3)[C@@H](NC(=O)c2ccc3ccccc3n2)c2cc(OCCCO)ccc2N1C(=O)c1ccc2ccccc2n1,0.483
16,COc1ccc(C#Cc2ccc3c(c2)[C@]2(C(=O)N3)[C@H](c3ccc(OCCO)cc3)N3[C@H](c4ccccc4)[C@H](c4ccccc4)OC(=O)[C@H]3[C@@H]2C(=O)NC[C@H](O)c2ccccc2)cc1,0.301
17,NCCCCCNC(=O)[C@H]1C[C@H]2C(=O)N3CCC[C@H]3C(=O)N2[C@H]1c1cccc(OCCO)c1,-0.331
18,CO[C@H]1O[C@H](CO)[C@@H](OC(=O)Nc2ccc(Br)cc2)[C@@H]2OC(=O)[C@@H](Cc3ccccc3)C/C=C/C[C@H](Cc3ccccc3)C(=O)O[C@@H]12,-0.0375

row,Structure (SMILES),composite z-score
1,CCOC(=O)[C@@H]1CCCCN1C(=O)C(=O)OC,0.333
2,O=C(Cc1ccccc1)[C@H]1C2C=CCCC(c3ccccc3)=C2CN1Cc1ccccc1 (stereo not given in full),0.191
3,CCOC(=O)C[C@H]1[C@H](OC(=O)Cc2ccc3c(c2)OCO3)[C@@H](NC(=O)C2CCCCC2)c2cc(OCCCO)ccc2N1C(=O)c1ccccc1,0.351
4,C=C[C@H](C)[C@H](OC(=O)Nc1ccc(SC)cc1)c1ccc(OCCO)cc1,0.148
5,CCCCC(CC)C(O)C1C=CC2C(=O)N(c3ccccc3)C(=O)C2N1Nc1ccccc1F (stereo not given),-0.505
6,Cc1ccc(C(C)CC(O)C2C=CC3C(=O)N(c4ccccc4)C(=O)C3N2Nc2ccccc2)o1 (stereo not given),-0.174
7,CCOC(=O)C1=C[C@@H](C(C)(C)C)N(S(=O)(=O)c2ccc(C)cc2)[C@H]1c1cccc2ccccc12,-0.412
8,CC(C)N1C(=O)C[C@@](C(=O)NC2CC2)(c2ccc([N+](=O)[O-])cc2)[C@H]1c1ccc(CO)cc1,-0.674
9,COC(=O)c1c(CC[C@@H](CO)NC(=O)N2CCC[C@H]2Cn2cc(C3(O)CCCCC3)nn2)oc(C(C)=O)c1C(=O)OC,0.336
10,NC(=O)NCC#Cc1ccc2c(c1)[C@]1(C(=O)N2)[C@H](c2ccccc2OCCO)N2[C@H](c3ccccc3)[C@H](c3ccccc3)OC(=O)[C@H]2[C@@H]1C(=O)NC[C@H](O)c1ccccc1,-0.548
11,CN(C)C(=O)[C@]1(CCC(=O)OC(C)(C)C)N=C(c2ccc(OCCCO)cc2)O[C@@H]1c1ccccc1CN=[N+]=[N-],-0.396
12,Cc1ccccc1C(O)C1C=CC2C(=O)NC(=O)C2N1Nc1ccccn1 (stereo not given),0.144
13,COCCOC(=O)N1C(=O)[C@@]2(c3ccccc31)[C@H](C(=O)NC[C@H](O)c1ccccc1)[C@H]1C(=O)O[C@H](c3ccccc3)[C@H](c3ccccc3)N1[C@@H]2c1ccc(O)cc1,0.827
14,CC1CC/C=C\[C@H]2OC34C=CCN(C(C)C)C(=O)[C@H]3N(CCO)C(=O)[C@@H]4C2C(=O)O1 (stereo not given in full),-1.28
15,CCOC(=O)C=Cc1cccc(C)c1O,-0.199
16,CCCCCCCCCCC(O)C1C=CC2C(=O)N(c3ccccc3)C(=O)C2N1Nc1ccc(C#N)cc1 (stereo not given),-0.517
17,COCC(=C=CC[C@H](O)c1ccc(CO)o1)CCO,0.352
